CYP2C19 inh – blocks human cytochrome P450 2C19 | P33261 | CYP2C19 Supersomes, luciferin-H EGE luminescence, 30 min | inhibition, % at 5 µM | actives 21% (n = 96,000) | AID 778;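 active = CYP2C19 inhibition above a set limit at 5 µM in the primary screen, cut at about 50% in these data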;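 note: plate controls were negative control wells for no effect and 2.5 mM tranylcypromine positive control for full effect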
CYP2C19 act – activators of human cytochrome P450 2C19 | activation factor at 5 µM | recombinant CYP2C19, luciferin-H EGE luminescence; hits give high values; 0 = fully inhibited enzyme, 1 = untreated enzyme | AID 1025 | 96,000 tested, under 10 active;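 active = activation factor of at least 2 at 5 µM in the primary screen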;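 note: 0 = wells with 2.5 mM tranylcypromine and 1 = vehicle-only wells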
CD11b adhes inh – blocks human CD11b/CD18 adhesion to fibrinogen; P05107+P11215; AID 1497; K562 CD11b/CD18 adhesion to fibrinogen, ATPlite luminescence; Mn2+ added to activate the integrin; actives 0.54% (n = 93,000); inhibition, % at 10 µM;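 active = primary inhibition of 50% or more at 10 µM, then 40% or more on retest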
Mac1 fbg enh – enhancers of human CD11b/CD18 binding to fibrinogen; P05107+P11215; K562 CD11b/CD18 adhesion to fibrinogen, ATPlite luminescence; activation, % at 10 µM; actives 0.07% (n = 93,000);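 active = 10 µM primary screen giving 50% or more activity, confirmed by 40% or more on retest at that dose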
CYP2C9 act – CYP2C9 (human) activation | recombinant CYP2C9, luciferin-H conversion, luminescence; hits give high values; factor 1 = untreated enzyme, 0 = blocked | activation factor at 5 µM | actives 1.4% (n = 96,000) | AID 1024;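 active = activation factor of 2 or more for CYP2C9 at a 5 µM dose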;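 note: 0 = sulfaphenazole-blocked wells and 1 = vehicle-only wells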
Target sequence (P11712 whole entry, looked up): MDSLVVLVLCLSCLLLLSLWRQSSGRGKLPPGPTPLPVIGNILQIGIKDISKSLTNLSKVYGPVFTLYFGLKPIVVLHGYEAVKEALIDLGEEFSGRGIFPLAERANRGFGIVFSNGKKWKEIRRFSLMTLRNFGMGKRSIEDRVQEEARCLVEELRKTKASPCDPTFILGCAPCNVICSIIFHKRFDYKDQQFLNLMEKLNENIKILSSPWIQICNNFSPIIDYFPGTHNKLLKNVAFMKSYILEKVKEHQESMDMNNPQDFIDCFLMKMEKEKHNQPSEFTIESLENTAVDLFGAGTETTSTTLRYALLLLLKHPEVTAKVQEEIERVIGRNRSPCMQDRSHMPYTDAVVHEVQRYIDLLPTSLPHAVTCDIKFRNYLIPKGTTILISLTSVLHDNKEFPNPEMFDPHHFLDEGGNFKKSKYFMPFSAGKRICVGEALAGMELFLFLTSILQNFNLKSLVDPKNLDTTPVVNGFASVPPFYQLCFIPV
CYP2C9 inhib – human CYP2C9 inhibition; CYP2C9 Supersomes, luciferin-H conversion, luminescence; actives 20% (n = 96,000); AID 777; inhibition, % at 5 µM;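 active = blocking of liver enzyme CYP2C9 beyond about 50% at 5 µM, limit read from the data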
Numbers without * were called inactive; · = not tested or not shown. Shown are actives, neighbours in structure and some others; about 28% of the full set was active somewhere.

SMILES	CYP2C19 inh	CYP2C19 act	CD11b adhes inh	Mac1 fbg enh	CYP2C9 act	CYP2C9 inhib
O=C1COc2ccc(C(=O)c3ccccc3C(=O)NCc3ccco3)cc2N1	67*	0.3	8	-2	0.9	10
CS(=O)(=O)c1ccc(Cl)c(NC(=O)COC(=O)CNC(=O)c2ccc(Br)o2)c1	-20	1.2	-5	-3	1.3	-29
C/C(=N\NC(=O)C(NC(=O)c1ccccc1)C(C)C)c1ccccc1 (stereo unspecified)	32	0.7	14	6	1	-4
O=C1c2ccccc2-c2cccc(NS(=O)(=O)c3ccc(C(F)(F)F)cc3)c21	2	1	104	-12	0.1	88*
O=C(O)CSCCC(=O)Nc1ccc(F)cc1	-2	1	-10	-6	1	1
CC(=O)N1CCc2cc(S(=O)(=O)CCC(=O)NCc3ccc4c(c3)OCO4)ccc21	45	0.6	·	·	1.2	-16
COC(=O)c1cn(C(=O)c2cccs2)c2ccccc12	41	0.6	-1	-1	0.4	59*
C/C(N)=C(/C#N)C(=O)CSc1nnc(Cc2ccccc2F)n1N	42	0.6	-9	-2	1	-2
COC1CCCCC1Nc1cc(C)ccc1C (stereo unspecified)	44	0.6	-20	-2	0.8	22
COc1ccccc1/C=N/N(C(C)=O)c1nc(-c2ccc(F)cc2)cs1	24	0.8	10	4	0.7	29
COc1cccc(-c2nnc(SCC(N)=O)n2-c2ccc(Cl)cc2)c1	17	0.8	-9	0	0.8	21
COc1ccc(-c2c3c(=O)n(C)c(=O)n(C)c3cn2-c2cc(OC)ccc2OC)cc1	25	0.8	1	-2	0.4	63*
CCSc1nnc(NC(=O)CCNS(=O)(=O)c2cc(Br)cnc2N)s1	43	0.6	-6	0	0.4	62*
CCSCc1nnc(SCC(=O)Nc2cccc(SC)c2)n1C	91*	0.1	16	-3	0.7	32
CCC1(CC)C(=O)C(C)(C)C(=O)OC1c1ccccn1 (stereo unspecified)	33	0.7	2	2	0.4	60*
Cc1n[nH]c(C)c1S(=O)(=O)N1CCc2ccccc21	61*	0.4	1	-1	1	1
O=C(CCN1C(=O)C2C3C=CC(C3)C2C1=O)Nc1ccccn1 (stereo unspecified)	-8	1.1	9	1	1.3	-26
Cc1cc2c(c(C)nn2-c2ccccc2)c(=O)o1	56*	0.4	-16	0	0.6	39
CN(C)c1nc(OCCNC(=O)Nc2ccccc2)nc(N(C)C)n1	73*	0.3	-1	-1	0.5	47
Cc1ccnc2nc(C(=O)NCCc3ccc(F)cc3)nn12	15	0.8	8	-2	1.2	-22
O=C(CN1C(=O)CCSc2ccccc21)Nc1ccc(F)cc1	95*	0.1	-12	-4	0.2	80*
COc1ccc(O)c(C(=O)CC(=O)c2ccccc2)c1	40	0.6	21	-3	0.7	27
O=C(COc1ccc2ccccc2c1Br)N1CCN(c2ccccn2)CC1	84*	0.2	-3	-4	0.9	9
O=C(NCc1ccncc1)c1cnccn1	-1	1	-18	2	1	4
O=C(c1cccs1)c1cn(CC(=O)N2CCc3ccccc3C2)c2ccccc12	84*	0.2	-1	-2	0.1	91*
SMILES	CYP2C19 inh	CYP2C19 act	CD11b adhes inh	Mac1 fbg enh	CYP2C9 act	CYP2C9 inhib
O=C(CCc1ccc(S(=O)(=O)NCc2ccccc2)cc1)NCc1ccc2c(c1)OCO2	56*	0.4	-5	1	0.2	76*
c1ccc(-c2nnc3sc(-c4ccncc4)nn23)cc1	44	0.6	-21	2	0.9	14
O=C(NC1CC2CCCC(C1)N2C(=O)NC1CCCCC1)c1ccccc1 (stereo unspecified)	2	1	-11	0	1	0
COc1cccc(CN2C(=O)CCC2(C)C(=O)NC2CCCC2)c1 (stereo unspecified)	20	0.8	-28	-1	1.8	-79
COc1ccc(-c2cc(C(=O)N3CCOCC3)c3cc(C)ccc3n2)cc1	33	0.7	-14	0	0.4	59*
COc1ccc(OC)c(N(CC(=O)Nc2ccccc2)S(C)(=O)=O)c1	74*	0.3	-12	3	0.7	33
Cc1cccc(Nc2nc(NC(C)C)nc(Oc3ccc(=O)n(C)n3)n2)c1	16	0.8	-5	0	0.5	53*
Cc1ccc(C(C(=O)NC2CCCC2)N2CCCCC2)cc1 (stereo unspecified)	-14	1.1	-9	2	1	1
